According to ChEMBL document CHEMBL1961873, “Compounds: GSK PKIS; Assays: Nanosyn kinase panel” (2012):

Experiments:
[1] = target: Rho-associated protein kinase 1 (Homo sapiens) (UniProt Q13464); details: at 1 µM;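 note: reported values are mean percent inhibition of ROCK1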
[2] = target: Rho-associated protein kinase 2 (Homo sapiens) (UniProt O75116); details: at 0.1 µM
[3] = target: Rho-associated protein kinase 2 (Homo sapiens) (UniProt O75116); details: at 1 µM
[4] = target: Ribosomal protein S6 kinase alpha-1 (Homo sapiens) (UniProt Q15418); details: at 0.1 µM
[5] = target: Ribosomal protein S6 kinase alpha-1 (Homo sapiens) (UniProt Q15418); details: at 1 µM
[6] = target: Ribosomal protein S6 kinase alpha-3 (Homo sapiens) (UniProt P51812); details: at 0.1 µM
[7] = target: Ribosomal protein S6 kinase alpha-3 (Homo sapiens) (UniProt P51812); details: at 1 µM
[8] = target: Ribosomal protein S6 kinase alpha-2 (Homo sapiens) (UniProt Q15349); details: at 0.1 µM
[9] = target: Ribosomal protein S6 kinase alpha-2 (Homo sapiens) (UniProt Q15349); details: at 1 µM
[10] = target: Ribosomal protein S6 kinase alpha-6 (Homo sapiens) (UniProt Q9UK32); details: at 0.1 µM
[11] = target: Ribosomal protein S6 kinase alpha-6 (Homo sapiens) (UniProt Q9UK32); details: at 1 µM
[12] = target: T1, Serine/threonine-protein kinase Sgk1 (Homo sapiens) (UniProt O00141); details: at 0.1 µM
T1 sequence (whole entry): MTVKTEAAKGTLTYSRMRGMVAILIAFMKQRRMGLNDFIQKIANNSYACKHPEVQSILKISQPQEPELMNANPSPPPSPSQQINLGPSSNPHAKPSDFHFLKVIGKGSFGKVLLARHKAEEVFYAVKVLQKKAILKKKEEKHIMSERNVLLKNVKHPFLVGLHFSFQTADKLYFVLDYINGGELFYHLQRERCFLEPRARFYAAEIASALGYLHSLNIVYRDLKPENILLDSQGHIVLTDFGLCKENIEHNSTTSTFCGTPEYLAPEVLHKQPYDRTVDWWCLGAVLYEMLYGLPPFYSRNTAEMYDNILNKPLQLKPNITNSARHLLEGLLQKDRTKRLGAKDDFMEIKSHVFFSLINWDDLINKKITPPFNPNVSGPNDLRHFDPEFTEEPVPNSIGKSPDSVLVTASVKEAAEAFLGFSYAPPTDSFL

[13] = target: T1, Serine/threonine-protein kinase Sgk1 (Homo sapiens); details: at 1 µM
[14] = target: T2, Serine/threonine-protein kinase Sgk2 (Homo sapiens) (UniProt Q9HBY8); details: at 0.1 µM
T2 sequence (whole entry): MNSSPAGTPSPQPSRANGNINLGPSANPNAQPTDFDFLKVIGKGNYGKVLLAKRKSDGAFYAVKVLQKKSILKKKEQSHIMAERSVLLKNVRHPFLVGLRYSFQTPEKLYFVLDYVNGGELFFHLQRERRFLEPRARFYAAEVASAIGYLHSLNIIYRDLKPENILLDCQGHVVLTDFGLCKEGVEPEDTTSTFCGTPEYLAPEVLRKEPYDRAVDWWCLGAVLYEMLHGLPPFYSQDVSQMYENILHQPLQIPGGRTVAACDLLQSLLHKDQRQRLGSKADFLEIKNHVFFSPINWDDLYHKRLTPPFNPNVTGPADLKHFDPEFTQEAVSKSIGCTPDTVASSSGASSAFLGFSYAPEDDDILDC

[15] = target: T2, Serine/threonine-protein kinase Sgk2 (Homo sapiens); details: at 1 µM
[16] = target: T3, Serine/threonine-protein kinase Sgk3 (Homo sapiens) (UniProt Q96BR1); details: at 0.1 µM
T3 sequence (whole entry): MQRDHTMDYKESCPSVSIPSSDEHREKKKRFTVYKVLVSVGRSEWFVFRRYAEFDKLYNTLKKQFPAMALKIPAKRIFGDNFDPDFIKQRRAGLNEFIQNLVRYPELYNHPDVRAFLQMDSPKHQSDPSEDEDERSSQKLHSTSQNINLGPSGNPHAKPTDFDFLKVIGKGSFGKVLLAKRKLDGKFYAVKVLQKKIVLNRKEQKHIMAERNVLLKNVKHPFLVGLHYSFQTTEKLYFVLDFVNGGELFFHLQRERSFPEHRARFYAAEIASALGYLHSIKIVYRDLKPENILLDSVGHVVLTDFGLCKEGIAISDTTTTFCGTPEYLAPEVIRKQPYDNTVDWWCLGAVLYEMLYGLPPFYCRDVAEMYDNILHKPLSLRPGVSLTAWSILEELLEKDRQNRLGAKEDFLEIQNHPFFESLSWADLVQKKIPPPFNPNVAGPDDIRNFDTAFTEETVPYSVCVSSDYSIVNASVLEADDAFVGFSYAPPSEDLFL

[17] = target: T3, Serine/threonine-protein kinase Sgk3 (Homo sapiens); details: at 1 µM
[18] = target: 5'-AMP-activated protein kinase catalytic subunit alpha-1 (Homo sapiens) (UniProt Q13131); details: at 0.1 µM
[19] = target: 5'-AMP-activated protein kinase catalytic subunit alpha-1 (Homo sapiens) (UniProt Q13131); details: at 1 µM
[20] = target: 5'-AMP-activated protein kinase catalytic subunit alpha-2 (Homo sapiens) (UniProt P54646); details: at 0.1 µM;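 note: mean inhibition measured on the AMPK complex of alpha2, beta1 and gamma1 subunits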
Chain of 5'-AMP-activated protein kinase catalytic subunit alpha-2 (Homo sapiens) (P54646 whole entry, looked up): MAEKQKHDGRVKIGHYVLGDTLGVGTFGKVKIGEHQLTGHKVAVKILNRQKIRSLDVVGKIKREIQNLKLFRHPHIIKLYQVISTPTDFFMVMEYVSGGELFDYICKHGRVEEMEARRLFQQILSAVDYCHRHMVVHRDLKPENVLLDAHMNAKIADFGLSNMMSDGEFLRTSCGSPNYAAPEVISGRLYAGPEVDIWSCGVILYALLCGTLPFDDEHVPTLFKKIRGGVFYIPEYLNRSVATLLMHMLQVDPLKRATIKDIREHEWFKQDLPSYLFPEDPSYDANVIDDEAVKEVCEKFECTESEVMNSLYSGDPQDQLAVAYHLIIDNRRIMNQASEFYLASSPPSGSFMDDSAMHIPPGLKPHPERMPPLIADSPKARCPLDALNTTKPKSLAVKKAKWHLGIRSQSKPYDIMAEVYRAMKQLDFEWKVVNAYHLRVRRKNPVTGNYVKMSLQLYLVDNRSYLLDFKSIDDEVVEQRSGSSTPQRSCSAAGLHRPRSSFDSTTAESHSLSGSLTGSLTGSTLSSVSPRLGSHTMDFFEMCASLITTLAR

Chain of Ribosomal protein S6 kinase alpha-2 (Homo sapiens) (Q15349 whole entry): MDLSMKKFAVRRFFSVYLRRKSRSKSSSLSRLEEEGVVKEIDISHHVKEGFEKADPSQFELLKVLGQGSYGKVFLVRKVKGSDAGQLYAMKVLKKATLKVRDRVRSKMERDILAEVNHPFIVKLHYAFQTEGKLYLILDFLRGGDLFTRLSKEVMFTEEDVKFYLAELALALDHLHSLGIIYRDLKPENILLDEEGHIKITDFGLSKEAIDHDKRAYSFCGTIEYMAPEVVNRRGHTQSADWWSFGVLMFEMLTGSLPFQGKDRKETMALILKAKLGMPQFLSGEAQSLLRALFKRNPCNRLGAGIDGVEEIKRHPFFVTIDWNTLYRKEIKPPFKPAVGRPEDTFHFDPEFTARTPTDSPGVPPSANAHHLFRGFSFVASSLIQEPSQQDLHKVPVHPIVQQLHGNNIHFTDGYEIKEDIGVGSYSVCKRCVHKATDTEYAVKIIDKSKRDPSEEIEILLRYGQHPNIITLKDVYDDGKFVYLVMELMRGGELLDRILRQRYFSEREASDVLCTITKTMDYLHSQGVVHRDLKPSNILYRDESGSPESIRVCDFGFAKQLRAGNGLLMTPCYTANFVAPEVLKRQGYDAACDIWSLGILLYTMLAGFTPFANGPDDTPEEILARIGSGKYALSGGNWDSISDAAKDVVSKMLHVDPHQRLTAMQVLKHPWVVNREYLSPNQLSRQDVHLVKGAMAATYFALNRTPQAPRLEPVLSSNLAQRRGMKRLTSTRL
Chain of Rho-associated protein kinase 1 (Homo sapiens) (Q13464 2-1354 limits assumed): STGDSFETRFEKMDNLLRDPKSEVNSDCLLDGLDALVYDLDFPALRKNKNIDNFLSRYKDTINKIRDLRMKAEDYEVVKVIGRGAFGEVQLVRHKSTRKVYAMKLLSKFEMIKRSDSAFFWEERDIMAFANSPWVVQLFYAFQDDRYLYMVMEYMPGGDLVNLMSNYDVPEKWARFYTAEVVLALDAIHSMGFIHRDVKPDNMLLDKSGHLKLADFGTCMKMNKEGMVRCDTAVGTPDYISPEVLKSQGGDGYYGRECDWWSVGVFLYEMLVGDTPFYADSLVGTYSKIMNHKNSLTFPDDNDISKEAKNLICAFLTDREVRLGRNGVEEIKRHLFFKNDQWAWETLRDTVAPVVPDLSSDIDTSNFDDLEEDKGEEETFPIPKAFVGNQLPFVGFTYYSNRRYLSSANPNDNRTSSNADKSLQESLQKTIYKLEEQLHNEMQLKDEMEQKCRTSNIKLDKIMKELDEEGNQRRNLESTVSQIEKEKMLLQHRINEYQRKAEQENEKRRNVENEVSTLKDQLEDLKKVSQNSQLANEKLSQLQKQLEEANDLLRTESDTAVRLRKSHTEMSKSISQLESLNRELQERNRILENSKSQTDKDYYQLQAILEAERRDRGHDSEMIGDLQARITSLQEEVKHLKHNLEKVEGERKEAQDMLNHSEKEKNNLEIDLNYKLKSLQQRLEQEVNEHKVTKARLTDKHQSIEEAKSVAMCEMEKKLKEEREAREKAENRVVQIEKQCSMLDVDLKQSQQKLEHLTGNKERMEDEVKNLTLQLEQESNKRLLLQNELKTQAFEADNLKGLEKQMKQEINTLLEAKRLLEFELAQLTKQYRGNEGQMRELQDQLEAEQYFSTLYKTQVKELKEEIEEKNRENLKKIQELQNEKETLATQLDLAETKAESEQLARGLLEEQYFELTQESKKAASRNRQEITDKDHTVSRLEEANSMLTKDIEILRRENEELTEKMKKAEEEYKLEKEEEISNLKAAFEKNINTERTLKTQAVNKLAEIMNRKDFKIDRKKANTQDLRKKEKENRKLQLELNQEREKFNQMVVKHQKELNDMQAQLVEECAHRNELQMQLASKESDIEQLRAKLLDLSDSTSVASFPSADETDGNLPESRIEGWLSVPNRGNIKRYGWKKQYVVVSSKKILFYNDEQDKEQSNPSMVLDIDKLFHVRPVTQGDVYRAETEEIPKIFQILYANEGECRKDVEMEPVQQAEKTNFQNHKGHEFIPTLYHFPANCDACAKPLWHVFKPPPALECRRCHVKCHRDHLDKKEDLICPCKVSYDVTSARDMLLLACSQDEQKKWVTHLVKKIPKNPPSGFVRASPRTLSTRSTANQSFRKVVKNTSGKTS
Chain of 5'-AMP-activated protein kinase catalytic subunit alpha-1 (Homo sapiens) (Q13131 whole entry, looked up): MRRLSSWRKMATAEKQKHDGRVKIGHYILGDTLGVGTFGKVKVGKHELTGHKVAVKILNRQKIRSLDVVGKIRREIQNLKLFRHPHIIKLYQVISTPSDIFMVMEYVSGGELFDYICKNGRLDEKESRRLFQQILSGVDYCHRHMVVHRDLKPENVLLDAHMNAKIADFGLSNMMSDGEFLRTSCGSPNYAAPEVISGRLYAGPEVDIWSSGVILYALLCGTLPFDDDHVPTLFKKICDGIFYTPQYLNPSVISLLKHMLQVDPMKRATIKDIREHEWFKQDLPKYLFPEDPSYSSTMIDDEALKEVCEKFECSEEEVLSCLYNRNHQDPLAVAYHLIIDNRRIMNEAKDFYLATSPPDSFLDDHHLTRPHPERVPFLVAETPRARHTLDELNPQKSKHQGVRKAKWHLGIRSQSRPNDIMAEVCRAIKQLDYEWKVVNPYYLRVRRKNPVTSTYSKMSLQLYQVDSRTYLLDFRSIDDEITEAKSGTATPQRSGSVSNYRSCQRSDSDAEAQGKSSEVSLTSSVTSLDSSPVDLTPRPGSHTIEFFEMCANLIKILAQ
Chain of Ribosomal protein S6 kinase alpha-1 (Homo sapiens) (Q15418 whole entry): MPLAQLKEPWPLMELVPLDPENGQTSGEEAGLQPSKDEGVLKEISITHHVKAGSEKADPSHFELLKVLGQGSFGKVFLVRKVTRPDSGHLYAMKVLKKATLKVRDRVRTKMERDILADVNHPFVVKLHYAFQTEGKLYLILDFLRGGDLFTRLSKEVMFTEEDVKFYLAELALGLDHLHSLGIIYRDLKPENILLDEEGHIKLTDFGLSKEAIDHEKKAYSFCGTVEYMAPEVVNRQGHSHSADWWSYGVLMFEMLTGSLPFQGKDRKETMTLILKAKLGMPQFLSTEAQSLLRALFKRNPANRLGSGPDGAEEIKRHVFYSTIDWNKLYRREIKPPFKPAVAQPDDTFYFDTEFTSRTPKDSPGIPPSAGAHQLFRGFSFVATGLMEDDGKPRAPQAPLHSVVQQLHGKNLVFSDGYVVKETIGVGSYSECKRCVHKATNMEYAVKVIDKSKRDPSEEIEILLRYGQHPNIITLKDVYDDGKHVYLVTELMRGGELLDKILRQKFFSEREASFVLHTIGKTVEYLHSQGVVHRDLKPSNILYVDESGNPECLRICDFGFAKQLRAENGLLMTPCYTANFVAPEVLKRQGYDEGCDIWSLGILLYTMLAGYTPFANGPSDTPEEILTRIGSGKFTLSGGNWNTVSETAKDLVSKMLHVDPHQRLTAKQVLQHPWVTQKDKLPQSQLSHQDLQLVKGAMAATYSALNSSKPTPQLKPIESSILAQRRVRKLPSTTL
Chain of Ribosomal protein S6 kinase alpha-6 (Homo sapiens) (Q9UK32 whole entry): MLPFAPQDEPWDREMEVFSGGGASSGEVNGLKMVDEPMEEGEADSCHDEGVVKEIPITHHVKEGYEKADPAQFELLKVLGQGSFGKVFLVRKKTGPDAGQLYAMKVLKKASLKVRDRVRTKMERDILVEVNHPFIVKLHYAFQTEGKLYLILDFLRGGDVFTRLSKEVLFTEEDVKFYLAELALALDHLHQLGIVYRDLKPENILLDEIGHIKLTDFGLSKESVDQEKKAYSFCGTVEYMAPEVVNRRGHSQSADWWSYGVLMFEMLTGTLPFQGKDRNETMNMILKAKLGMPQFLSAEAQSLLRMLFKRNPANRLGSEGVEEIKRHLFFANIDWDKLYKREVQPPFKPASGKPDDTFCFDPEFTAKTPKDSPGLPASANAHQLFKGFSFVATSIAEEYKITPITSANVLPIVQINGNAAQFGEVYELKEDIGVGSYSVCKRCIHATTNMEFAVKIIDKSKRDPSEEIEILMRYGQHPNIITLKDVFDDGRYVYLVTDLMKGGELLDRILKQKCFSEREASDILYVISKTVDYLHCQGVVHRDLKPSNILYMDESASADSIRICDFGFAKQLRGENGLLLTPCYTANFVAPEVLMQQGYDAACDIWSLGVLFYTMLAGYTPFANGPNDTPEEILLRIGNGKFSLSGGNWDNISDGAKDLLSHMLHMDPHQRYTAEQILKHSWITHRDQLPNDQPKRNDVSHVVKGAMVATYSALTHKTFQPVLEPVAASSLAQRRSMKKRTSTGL

SMILES | inhibition [1] [%] | inhibition [2] [%] | inhibition [3] [%] | inhibition [4] [%] | inhibition [5] [%] | inhibition [6] [%] | inhibition [7] [%] | inhibition [8] [%] | inhibition [9] [%] | inhibition [10] [%] | inhibition [11] [%] | inhibition [12] [%] | inhibition [13] [%] | inhibition [14] [%] | inhibition [15] [%] | inhibition [16] [%] | inhibition [17] [%] | inhibition [18] [%] | inhibition [19] [%] | inhibition [20] [%]
Cc1nnc(-c2ccc(C)c(-c3ccc(C(=O)NCc4ccc(Cl)cc4)cc3)c2)o1 | 2.48 | 3.86 | 5.72 | 2.78 | 2.72 | 2 | 2.89 | 3.07 | 3.77 | 1.59 | 2.38 | 5.07 | 3.26 | 2.67 | 6.19 | 1.38 | 5.66 | 2.95 | 3.4 | 3.74
COc1ccc(C2=C(N3CCc4ccccc43)C(=O)NC2=O)cc1 | 1.57 | 2.97 | 3.17 | 2.46 | 4.09 | 0.95 | 1.69 | 2.16 | 3.86 | 2.62 | 4.12 | 5.57 | 2.06 | -2.15 | -5.83 | 4.38 | 1.94 | 4.29 | 5.67 | 1.73
Clc1ccc(CNc2nccc(-c3cnn4ncccc34)n2)cc1 | 1.31 | 2.04 | 2.71 | 1.41 | 1.24 | 0.05 | 0.52 | 0.62 | 0.33 | 2.62 | 0.72 | 0.33 | 3.99 | 3.3 | 1.91 | 0.59 | 0.73 | -0.21 | 1.83 | -4.66
FC(F)(F)c1cccc(Nc2nccc(-c3cnn4nc(-c5ccccc5)ccc34)n2)c1 | 0.48 | 1.21 | 0.98 | 1.01 | 1.56 | 1.05 | 1.35 | 1.39 | 2.04 | 1.3 | 0.82 | 2.37 | 2.67 | 1.96 | 1.95 | 2.7 | 1.72 | 1.9 | 1.87 | -0.41
O=C1NC(=O)C(c2cccc(Cl)c2)=C1Nc1ccc(Cl)c(C(=O)O)c1 | 0.78 | 1.95 | 4.98 | 1.51 | 2.92 | 1.25 | 1.6 | 1.79 | 1.6 | 1.24 | 3.09 | 3.35 | 8.21 | 0.84 | 3.07 | 2.77 | 4.64 | 3.69 | 3.89 | -0.69
c1ccc(-c2n[nH]cc2-c2ccnc(-c3ccc(OCCN4CCOCC4)cc3)c2)nc1 | 2.14 | -0.2 | -1.4 | 0.42 | -1.3 | 0.55 | 0.57 | -0.89 | -0.56 | -0.33 | -0.39 | 5.23 | 3.03 | 3.23 | -0.68 | 3.83 | 4.03 | 0.65 | -0.75 | 6.57
CCc1ccc(Oc2nccc(-c3c(-c4ccc(F)cc4)ncn3C3CCNCC3)n2)cc1 | 3.4 | 2.09 | 3.7 | 2.14 | 3.42 | 3.03 | 4.07 | 3.08 | 3.54 | 3.18 | 3.1 | -1.02 | 1.21 | -0.69 | 1.93 | -0.71 | 1.87 | 5.5 | 8.69 | 5.08
